Target: Lysosomal acid glucosylceramidase (Homo sapiens) (UniProt P04062)
Assay: Glucocerebrosidase-p2 (AID 348)
Settings: purified GBA, blue fluorogenic substrate, 40 min; in the data active = potency below about 10 µM; inactive = the rest
Method in brief: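 Normal human glucocerebrosidase (0.2 nM) with blue fluorogenic substrate (80 uM final) in citrate/phosphate pH 5.9 with 10mM sodium taurocholate, 0.01% tween-20; 40 min RT, NaOH/glycine stop; fluorescence Ex 365/Em 440; AC50 from a titration from 0.6 nM upwards.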
Potency is read from the fitted curve at half-maximal effect.

Chain of Lysosomal acid glucosylceramidase (Homo sapiens) (P04062 whole entry, looked up): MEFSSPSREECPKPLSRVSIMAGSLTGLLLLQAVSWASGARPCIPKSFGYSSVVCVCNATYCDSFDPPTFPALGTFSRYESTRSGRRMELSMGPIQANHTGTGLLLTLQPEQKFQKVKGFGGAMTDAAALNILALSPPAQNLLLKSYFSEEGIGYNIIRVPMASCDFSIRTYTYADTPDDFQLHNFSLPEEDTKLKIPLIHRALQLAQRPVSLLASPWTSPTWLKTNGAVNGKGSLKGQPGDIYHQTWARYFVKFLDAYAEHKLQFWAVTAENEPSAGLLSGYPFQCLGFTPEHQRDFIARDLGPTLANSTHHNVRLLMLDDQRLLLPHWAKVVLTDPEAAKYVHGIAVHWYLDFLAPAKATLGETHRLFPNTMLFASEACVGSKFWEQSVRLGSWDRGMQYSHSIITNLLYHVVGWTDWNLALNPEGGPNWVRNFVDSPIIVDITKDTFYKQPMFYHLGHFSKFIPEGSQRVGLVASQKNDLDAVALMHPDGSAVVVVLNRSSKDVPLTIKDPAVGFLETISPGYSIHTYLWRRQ

Potency, inactive:
O=C(O)[C@H]1CC=CC[C@@H]1C(=O)Nc1cccc(O)c1 > 11.4 µM
O[C@@H](c1cc([C@@]23C[C@H]4CC[C@@H]2C[C@H](C4)C3)nc2c(Cl)cc(Cl)cc12)[C@@H]1CCCCN1 > 11.4 µM
CCOC(=O)c1cnc(N(C)C)nc1SC(=N)N > 11.4 µM
OC[C@@H]1O[C@H](n2cnc3c(/C=C(\O)c4ccccc4)ncnc32)[C@H](O)[C@@H]1O > 11.4 µM
Cc1nc2ccccc2nc1-c1ccc(N=[N+]([O-])c2ccc(-c3nc4ccccc4nc3C)cc2)cc1 > 11.4 µM
O=C1[C@@H]2[C@@H](C(=O)N1c1ccc(OCc3ccccc3)cc1)[C@@H]1c3ccccc3[C@@H]2[n+]2ccccc21 > 11.4 µM
Cc1ccc(C2=C(Cl)C(=O)C(c3ccc(C)cc3)=C(Cl)C2=O)cc1 > 11.4 µM
C[C@@]12CC[C@@H]3[C@H](CCC4=CC(=O)CC[C@]43C)[C@@H]1CC[C@@H]2C(=O)Cn1cnc2c(=S)nc[nH]c21 > 11.4 µM
Cc1ncn(-c2ccccc2O)c1C > 11.4 µM
O=[N+]([O-])c1ccc(CSCc2ccc(Cl)cc2)cc1 > 11.4 µM
O=C(O)CCNc1ncnc2nc[nH]c12 > 11.4 µM
COc1ccc(Cc2ccccc2C(=O)O)c2ccccc12 > 11.4 µM
O[C@@H](c1cc(C(F)(F)F)nc2c(Cl)cc(Cl)cc12)[C@@H]1CCCCN1 > 11.4 µM
O=C(O)C[C@H](S)C(=O)O > 11.4 µM
CC(C)C12CC[C@@]3(CC[C@H]4[C@@](C)(CCC[C@]4(C)C(=O)O)[C@@H]3C1)[C@@H](CN)C2 > 11.4 µM
Cc1ccc(C)c(/C(=N\N=C(N)N)C2CC2)c1 > 11.4 µM
Nc1ncnc2c1ncn2[C@H]1O[C@@H](C(=O)O)[C@@H](O)[C@H]1O > 11.4 µM
Oc1c(CN2CCN(c3ccccc3)CC2)cc(Br)c2cccnc12 > 11.4 µM
N/N=C1/CC(=O)NC(=O)N1 > 11.4 µM
N[C@@H](CC1=CS(=O)(=O)c2ccc(Cl)cc21)C(=O)O > 11.4 µM
C[N+]1([C@H](CO)Cc2c[nH]c3ccccc23)Cc2ccccc2C1 > 11.4 µM
c1ccc(C[n+]2cccc(-c3cc4ccccc4[nH]3)c2)cc1 > 11.4 µM
C[N+](C)(C)CCCSc1nc2ccccc2[nH]1 > 11.4 µM
Cc1cc(=Nc2ccc3c(c2)c(N)cc(C)[n+]3C)nc(N)n1C > 11.4 µM
COc1ncc2nc(CCc3ccccc3)c(=O)n(C)c2n1 > 11.4 µM
C[C@H](NC(=O)c1ccc(Cl)c(Cl)c1)c1ccc(-c2ccccc2)cc1 > 11.4 µM
COc1ccc2cc1Oc1ccc(cc1)C[C@@H]1c3c(cc(OC)c4c3Oc3cc5c(cc3O4)CCN[C@H]5C2)CCN1C > 11.4 µM
O=C(O)/C=C\C(=O)Nc1cccc2c1-c1ccccc1C2=O > 11.4 µM
O=C(O)/C=C\C(=O)N1Cc2cc3ccccc3nc2C1 > 11.4 µM
O=C(Nc1cccc2cccnc12)[C@@H]1[C@@H](C(=O)O)[C@H]2CC[C@@H]1O2 > 11.4 µM
CC(C)C(=O)C(C)(C)CCc1ccccn1 > 11.4 µM
OCCN(CCO)c1ncnc2nc[nH]c12 > 11.4 µM
CCN(CC)CC[n+]1ccc2c(C)c3[nH]c4ccc(O)cc4c3c(C)c2c1 > 11.4 µM
CN(C)CCC(=O)[C@@]1(O)CC[C@H]2[C@H]3CC=C4C[C@@H](O)CC[C@]4(C)[C@H]3CC[C@]21C > 11.4 µM
O=C1C=CC(=Nc2cccc3c(N=C4C=CC(=O)O4)cccc23)O1 > 11.4 µM
COc1ccc2c3c(ccc2c1)N[C@H](C(=O)O)CC3 > 11.4 µM
N=C1CCC[C@@H]1C(=S)SCCC(N)=O > 11.4 µM
CCN(CC)CC[n+]1ccc2c(C)c3[nH]c4ccccc4c3c(C)c2c1 > 11.4 µM
O=CN1CCN(C[C@H](O)CN2CCCCC2)CC1 > 11.4 µM
Oc1cc(O)c2c(c1)O[C@@H](c1ccc(O)c(O)c1)[C@H](O[C@@]1(c3cc(O)c(O)c(O)c3)Oc3cc(O)cc(O)c3[C@H](O)[C@@H]1O)C2 > 11.4 µM
